Here are results for three compounds from paper PMC11062922 (Nature Chemical Biology, 2023).

What all share (set-up): species or system human, MV4-11 + K-562 + COLO205 + SK-N-BE2 + OVCAR-8
In one assay the test system is CDK10. The conditions noted are these: read-out: apparent Kd; compound concentrations: 100 nM and 1000 nM (sheet 'Samples'), CATDS: 0.11960358808183499; n = 1.
Another assay has as its system GSK3A. Conditions: read-out: apparent Kd, n = 1.
In another assay the test system is GSK3B. Conditions: read-out: apparent Kd, n = 1.
A further assay concerns HSPE1. The conditions noted are these: read-out: apparent Kd; compound concentrations: 100 nM and 1000 nM (sheet 'Samples'), CATDS: 0.54374623342004202; n = 1.
A further assay deals with ICK. Conditions: read-out: apparent Kd, n = 1.
Another assay has as its system PKM. Conditions: read-out: apparent Kd; compound concentrations: 100 nM and 1000 nM (sheet 'Samples'), CATDS: 0.11750793600078301; n = 1.
In the next assay the test system is CDC42. Conditions: read-out: apparent Kd; compound concentrations: 100 nM and 1000 nM (sheet 'Samples'), CATDS: 4.3032630224219597E-2; n = 1.
For a further assay, the system named is CLK1. The conditions noted are these: read-out: apparent Kd, n = 1.
In the next assay the test system is CLK4. The conditions noted are these: read-out: apparent Kd, n = 1.
For another assay, the system named is COX5A. Conditions: read-out: apparent Kd; compound concentrations: 100 nM and 1000 nM (sheet 'Samples'), CATDS: 4.3023154041585097E-2; n = 1.
A further assay deals with CSNK1D. Conditions: read-out: apparent Kd; compound concentrations: 100 nM and 1000 nM (sheet 'Samples'), CATDS: 4.2260690384559901E-2; n = 1.
The next assay concerns CSNK1E. Conditions: read-out: apparent Kd; compound concentrations: 100 nM and 1000 nM (sheet 'Samples'), CATDS: 3.6484131745227702E-2; n = 1.
In the next assay the test system is EIF2AK1. Conditions: read-out: apparent Kd; compound concentrations: 100 nM and 1000 nM (sheet 'Samples'), CATDS: 4.9510201878617897E-2; n = 1.
In a further assay the test system is GAK. The conditions noted are these: read-out: apparent Kd; compound concentrations: 100 nM and 1000 nM (sheet 'Samples'), CATDS: 0.41748311116987502; n = 1.
The test system of another assay is IGF1R. Conditions: read-out: apparent Kd; compound concentrations: 100 nM and 1000 nM (sheet 'Samples'), CATDS: 4.75175381268634E-2; n = 1.
The next assay concerns INSR. Conditions: read-out: apparent Kd; compound concentrations: 100 nM and 1000 nM (sheet 'Samples'), CATDS: 6.6437205793840798E-2; n = 1.
The next assay relates to MAPK10. Conditions: read-out: apparent Kd; compound concentrations: 100 nM and 1000 nM (sheet 'Samples'), CATDS: 0.17405984899870899; n = 1.
The next assay relates to MAPK8. Conditions: read-out: apparent Kd; compound concentrations: 100 nM and 1000 nM (sheet 'Samples'), CATDS: 0.110364514010045; n = 1.
A further assay relates to MAPK9. Conditions: read-out: apparent Kd; compound concentrations: 100 nM and 1000 nM (sheet 'Samples'), CATDS: 6.3911773548267894E-2; n = 1.
The next assay has as its system NQO2. Conditions: read-out: apparent Kd; compound concentrations: 100 nM and 1000 nM (sheet 'Samples'), CATDS: 4.0166930587455497E-2; n = 1.
Another assay relates to PSMC4. Conditions: read-out: apparent Kd; compound concentrations: 100 nM and 1000 nM (sheet 'Samples'), CATDS: 4.1025682332982399E-2; n = 1.
In the next assay the test system is PTK2B. Conditions: read-out: apparent Kd; compound concentrations: 100 nM and 1000 nM (sheet 'Samples'), CATDS: 7.7838120070478606E-2; n = 1.
The subject of a further assay is TNK1. Conditions: read-out: apparent Kd; compound concentrations: 100 nM and 1000 nM (sheet 'Samples'), CATDS: 8.1062749446302901E-2; n = 1.
The test system of another assay is TTK. The conditions noted are these: read-out: apparent Kd; compound concentrations: 100 nM and 1000 nM (sheet 'Samples'), CATDS: 5.00246606430578E-2; n = 1.
The subject of another assay is CDK16. The conditions noted are these: read-out: apparent Kd; compound concentrations:100 nM and 1000 nM (sheet 'Samples'); n = 1.
The next assay deals with CDK2. Conditions: read-out: apparent Kd; compound concentrations:100 nM and 1000 nM (sheet 'Samples'); n = 1.
The subject of the next assay is CDK9. Conditions: read-out: apparent Kd; compound concentrations:100 nM and 1000 nM (sheet 'Samples'); n = 1.
Another assay has as its system CLK2. Conditions: read-out: apparent Kd; compound concentrations:100 nM and 1000 nM (sheet 'Samples'); n = 1.
The next assay relates to NUAK2. Conditions: read-out: apparent Kd; compound concentrations:100 nM and 1000 nM (sheet 'Samples'); n = 1.
In another assay the test system is PRKCA. Conditions: read-out: apparent Kd; compound concentrations:100 nM and 1000 nM (sheet 'Samples'); n = 1.
For the next assay, the system named is PRKCB. Conditions: read-out: apparent Kd; compound concentrations:100 nM and 1000 nM (sheet 'Samples'); n = 1.
For another assay, the system named is PRKCD. The conditions noted are these: read-out: apparent Kd; compound concentrations:100 nM and 1000 nM (sheet 'Samples'); n = 1.
A further assay relates to PRKCI. The conditions noted are these: read-out: apparent Kd; compound concentrations:100 nM and 1000 nM (sheet 'Samples'); n = 1.
The subject of another assay is PRKCQ. Conditions: read-out: apparent Kd; compound concentrations:100 nM and 1000 nM (sheet 'Samples'); n = 1.
Another assay concerns RPS6KA3. The conditions noted are these: read-out: apparent Kd; compound concentrations:100 nM and 1000 nM (sheet 'Samples'); n = 1.
A further assay has as its system RPS6KA6. The conditions noted are these: read-out: apparent Kd; compound concentrations:100 nM and 1000 nM (sheet 'Samples'); n = 1.
The subject of a further assay is RPS6KB1. Conditions: read-out: apparent Kd; compound concentrations:100 nM and 1000 nM (sheet 'Samples'); n = 1.
Another assay deals with SLK. Conditions: read-out: apparent Kd; compound concentrations:100 nM and 1000 nM (sheet 'Samples'); n = 1.
The subject of a further assay is STK26. The conditions noted are these: read-out: apparent Kd; compound concentrations:100 nM and 1000 nM (sheet 'Samples'); n = 1.
For a further assay, the system named is VDAC3. The conditions noted are these: read-out: apparent Kd; compound concentrations:100 nM and 1000 nM (sheet 'Samples'); n = 1.
The mark [1] stands for this setting: compound concentrations:100 nM and 1000 nM (sheet 'Samples').

Where two headings read alike, the source gives them in different places.

In the case of `Cn1cc(C2=C(c3cccnc3)C(=O)NC2=O)c2ccccc21` [RO0317886-000], the potency estimated from few doses was 1.08 µM in the assay on CDK10; 0.213 µM in the assay on GSK3A (compound concentrations: 100 nM and 1000 nM (sheet 'Samples'), CATDS: 0.212149107920546); 0.222 µM in the assay on GSK3B (compound concentrations: 100 nM and 1000 nM (sheet 'Samples'), CATDS: 0.208029225896153); 0.0393 µM with HSPE1; 0.825 µM in the assay with ICK (compound concentrations: 100 nM and 1000 nM (sheet 'Samples'), CATDS: 0.128713258557627); 1.16 µM with PKM.
As for `CCCN1CCCC(c2ccc(Nc3nc(Nc4cc(F)ccc4C(N)=O)c4cc[nH]c4n3)c(OC)c2)C1` (stereo not drawn) [GSK1173862A], the potency estimated from few doses with CDC42 is 1.23 µM; in the assay with CLK1 (compound concentrations: 100 nM and 1000 nM (sheet 'Samples'), CATDS: 4.7124029654616303E-2), 0.927 µM; in the assay with CLK4 (compound concentrations: 100 nM and 1000 nM (sheet 'Samples'), CATDS: 4.6212544182609797E-2), 0.982 µM; in the assay on COX5A, 1.23 µM; in the assay on CSNK1D, 1.31 µM; in the assay on CSNK1E, 2.34 µM. In addition, the potency estimated from few doses is 0.805 µM in the assay with EIF2AK1; 0.0176 µM in the assay on GAK; 0.905 µM in the assay with IGF1R; 0.391 µM in the assay on INSR; 0.0652 µM in the assay with MAPK10; 0.143 µM in the assay on MAPK8. Moreover, the potency estimated from few doses in the assay on MAPK9 was 0.427 µM; with NQO2 it was 1.57 µM; with PSMC4, 1.45 µM; with PTK2B, 0.28 µM; in the assay with TNK1, 0.257 µM; with TTK, 0.783 µM.
For `Cn1cc(C2=C(c3cn(CCCSC(=N)N)c4ccccc34)C(=O)NC2=O)c2ccccc21` [RO0318220-000], the potency estimated from few doses was 1.72 µM with CDK16; 1.07 µM in the assay with CDK2; 0.694 µM in the assay on CDK9; 0.785 µM in the assay with CLK1 (setting [1]); 0.434 µM with CLK2; 1.43 µM with CLK4 (setting [1]). In addition, the potency estimated from few doses in the assay on GSK3A (setting [1]) was 0.158 µM; in the assay with GSK3B (setting [1]) it was 0.183 µM; in the assay on ICK (setting [1]) it was 1.72 µM; in the assay on NUAK2, 1.42 µM; in the assay on PRKCA, 0.0415 µM; in the assay on PRKCB it was 0.105 µM. Further, the potency estimated from few doses with PRKCD was 0.0584 µM; in the assay on PRKCI, 2.28 µM; with PRKCQ, 0.121 µM; with RPS6KA3, 1.3 µM; in the assay with RPS6KA6, 0.0338 µM; in the assay with RPS6KB1, 0.419 µM. In addition, the potency estimated from few doses in the assay with SLK is 2.1 µM; in the assay on STK26 it was 1.48 µM; with VDAC3, 2.31 µM.
